Hits are enriched below; roughly 3.5% of the tested compounds scored in any of these assays.
TEAD-YAP inh: TEAD-YAP interaction inhibition; HEK-TIYL cells, TEAD-Gal4/YAP UAS-luciferase luminescence; inhibition, % at 9.12 µM; 1.4% of 640,000 active; AID 1259422; in the data active = inhibition above about 32%;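 note: 0% = median of test compound wells and 100% = reference inhibitor wells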
GPR151 ag: human GPR151 activation. 1% of 650,000 active. PathHunter beta-arrestin GPR151 cells, luminescence. AID 1508602. activation, % at 11.2 µM; in the data active = activation above about 4.9%;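 note: 0% = median of compound wells and 100% = cells with positive control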
Target sequence (Q8TDV0 whole entry, looked up): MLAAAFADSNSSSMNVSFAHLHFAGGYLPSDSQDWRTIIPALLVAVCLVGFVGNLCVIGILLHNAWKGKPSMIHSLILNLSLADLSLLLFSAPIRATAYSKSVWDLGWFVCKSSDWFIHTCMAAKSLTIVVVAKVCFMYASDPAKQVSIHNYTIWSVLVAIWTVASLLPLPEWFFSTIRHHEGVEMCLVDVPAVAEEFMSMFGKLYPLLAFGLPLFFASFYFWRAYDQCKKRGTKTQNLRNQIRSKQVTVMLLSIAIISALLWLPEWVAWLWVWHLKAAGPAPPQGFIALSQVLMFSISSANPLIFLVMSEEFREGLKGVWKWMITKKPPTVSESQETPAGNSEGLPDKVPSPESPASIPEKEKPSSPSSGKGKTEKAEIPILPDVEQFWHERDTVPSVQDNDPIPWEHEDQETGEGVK
FBW7 activator: activators of human E3 ligase FBW7. Q969H0. AlphaScreen FBW7–phospho-cyclin E peptide binding, activator screen. normalized activity (activation), % at 26.1 µM. 0.13% of 650,000 active; in the data active = normalized activity above about 1.9%;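 note: purified mutant Fbw7 with reduced substrate affinity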
MITF inh: human MITF inhibition, primary screen; AlphaScreen MITF homodimerization, bead proximity signal; 0.91% of 650,000 active; inhibition, % at 2.6 µM; O75030; in the data active = inhibition above about 50%;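 note: 0% = vehicle wells with protein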
The depositor's hits bear a star.

SMILES	TEAD-YAP inh	GPR151 ag	FBW7 activator	MITF inh
COc1ccc(C2NC(=S)NC(C)=C2C(=O)c2ccccc2)cc1 (stereo unspecified)	57*	-2	0	17
Cc1ccsc1C(=O)NNC(=O)c1cc(C)n(-c2ccc(F)cc2)c1C	65*	-2	0	-14
O=C(Nc1nc(-c2ccc(Br)s2)cs1)C1COc2ccccc2O1 (stereo unspecified)	-4	0	0	7
Cc1nn(C2CCS(=O)(=O)C2)c(Cl)c1/C=C/c1nc2ccccc2s1 (stereo unspecified)	95*	-5	0	-11
Nc1nc2ccc(Cc3ccc4nc(N)sc4c3)cc2s1	41*	-1	0	10
O=C(Nc1ccc(F)cc1)c1ccc2c(c1)OCCO2	59*	-7	0	-1
FC(F)(F)c1cccc(CNc2nc(-c3ccc(N4CCOCC4)nc3)nc3nc[nH]c23)c1	3	1	18*	10
COc1ccc(OCCCC(=O)Oc2ccc3c4c(c(=O)oc3c2)CCC4)cc1	7	1	1	-2
CSC1=C(C#N)C(c2cccs2)C2=C(CCCC2=O)N1 (stereo unspecified)	-2	0	-1	-3
Nc1nnc(CC(=O)N2CCCCC2)s1	5	-1	2.1*	12
Cc1cc(C)c2cc(C)c3nnc(SCC(N)=O)n3c2c1	0	1	0	-10
O=C(Cc1ccccc1)NCC(=O)OCc1ccc(Cl)cc1	-20	1	0	-4
Cc1c(Cc2ccc3c(c2)OCO3)sc(NC(=O)CCc2ccccc2)c1C(N)=O	56*	2	0	-12
O=C(O)CCCC(=O)Nc1ccc(OC(F)(F)F)cc1	1	0	0	6
Oc1c(C(c2ccccn2)N2CCCC2)ccc2cccnc12 (stereo unspecified)	67*	2	0	107*
COc1cccc(C(=O)NNC(=O)C(=O)NC(C)C)c1	0	0	0	10
COCCNc1ccc2ncc(-c3cccs3)n2n1	37*	-1	0	-17
CCSc1nnc(NC(=O)c2cnc3sc(C)cn3c2=O)s1	-6	0	0	-18
CCOc1ncccc1C(=O)Nc1ccc(Cl)cc1Cl	-8	2	0	4
N/C(=N\N=C\c1ccc(O)c(O)c1)SC1CC(=O)N(c2ccc(C(=O)O)cc2)C1=O (stereo unspecified)	-6	0	0	82*
Cc1ccc(C(=O)N2CCN(c3ccc([N+](=O)[O-])cc3)CC2)c(Cl)c1	35*	-1	0	-4
COC(=O)C1C(=O)C2=C(CC1C)NC(=O)CC2c1cc(OC)c(O)c([N+](=O)[O-])c1 (stereo unspecified)	-4	0	0	-8
Nc1ccc(-c2ccc3cnc(Nc4ccc(-n5cnc(N6CCOCC6)n5)cc4)nc3c2)cn1	65*	2	1	2
c1ccc2[nH]c(CNc3nc(Nc4cnccn4)nc4c3ncn4-c3ccsc3)nc2c1	71*	2	0	-11
COc1ccc(C2=NOC(C(=O)NCc3ccc(F)cc3)C2)cc1OC (stereo unspecified)	50*	1	0	8
SMILES	TEAD-YAP inh	GPR151 ag	FBW7 activator	MITF inh
CCOc1ccc(S(=O)(=O)/N=C2/C=C(Br)C(=O)c3ccccc32)cc1	9	-1	0	25
CC(=O)N(/C=C1/Sc2ccccc2C1=O)c1ccc(C)cc1	59*	-3	0	12
CCN(CC)c1ccc(NC(=O)c2cccc(C)c2)cc1	-58	0	0	-2
CC(C)Cc1ccc(-c2cc(C(=O)N/N=C/c3ccncc3)[nH]n2)cc1	45*	0	0	6
CCCOc1ccc(CSc2n[nH]c(C)n2)cc1	82*	-3	0	-5
COCCCNC(=O)COc1ccc(Cl)c(C)c1	-15	0	0	-8
CC1=CC(=C(C#N)C#N)C=C(C)N1Cc1cccnc1	1	-1	0	4
CC(=O)Nc1ccc(NC(=O)C(Sc2ccccc2)c2ccccc2)cc1 (stereo unspecified)	-5	0	0	-18
O=C(c1cnn2cccnc12)N1CCc2c([nH]c3ccccc23)C1c1ccccc1F (stereo unspecified)	3	0	0	6
COc1cccc(C(=O)Nc2ccc(N3CCCCC3=O)c(C)c2)c1	76*	-11	0	-8
CCc1ccccc1NC(=O)c1ccc(N2CCCCCC2)c([N+](=O)[O-])c1	1	-2	0	-9
Cc1c(C(=O)Nc2ccc(Oc3ccccc3)cc2)sc2ncn(CC(=O)N3CC(C)CC(C)C3)c(=O)c12 (stereo unspecified)	5	3	0	4

Compound activity: PubChem, The Scripps Research Institute Molecular Screening Center
